Experimental data as given in the supplement of paper PMC6555819.

Columns and labels:
Assay in all cases: PBM binding z-score (relative to random genomic background probes); higher = stronger binding; sequences stand for … in GC…GCGATTGACAGCGTAGAATGAAGG
[1] = test system: FXR:RXRa (NR concentration 270 nM, RXRa partner concentration 90 nM)
Procedure, shortened: (§1)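 Probes were double-stranded and carried 34-nt variable regions with direct-repeat seeds, single-nucleotide variants, half-site ablations and random human genomic background sequences, printed on custom Agilent 4×180K protein-binding microarrays. Arrays were incubated 1 h with ligand-free nuclear receptor dimers in PBS pH 7.4, 2% milk, 0.02% Triton X-100, 1 mM DTT, 0.2 mg/mL BSA and 0.4 mg/ml salmon testes DNA. Antibodies against each partner (one per run) detected binding, and scanned fluorescence was regression-normalized. Binding z-scores use the random background probes as reference.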

[2] = test system: LXRa:RXRa (NR concentration 270 nM, RXRa partner concentration 90 nM)
Procedure, shortened: as §1

[3] = test system: LXRa homodimer (NR concentration 270 nM)
Procedure, shortened: as §1

[4] = test system: LXRb:RXRa (NR concentration 270 nM, RXRa partner concentration 90 nM)
Procedure, shortened: as §1

[5] = test system: LXRb homodimer (NR concentration 270 nM)
Procedure, shortened: as §1

[6] = test system: PPARa:RXRa (NR concentration 270 nM, RXRa partner concentration 90 nM)
Procedure, shortened: as §1

[7] = test system: PPARg:RXRa (NR concentration 180 nM, RXRa partner concentration 90 nM)
Procedure, shortened: as §1

[8] = test system: PPARg:RXRa 270nM:90nM, anti-RXR (NR concentration 270 nM, RXRa partner concentration 90 nM)
Procedure, shortened: as §1

[9] = test system: PPARg:RXRa 30nM:10nM, anti-RXR (NR concentration 30 nM, RXRa partner concentration 10 nM)
Procedure, shortened: as §1

[10] = test system: PPARg:RXRa 90nM:30nM, anti-RXR (NR concentration 90 nM, RXRa partner concentration 30 nM)
Procedure, shortened: as §1

[11] = test system: PPARg:RXRa DBDmut IVT, anti-RXR (DBD mutation: RXRa K156A/R161A, NR concentration 270 nM, RXRa partner concentration 90 nM)
Procedure, shortened: as §1

[12] = test system: PPARg:RXRa IVT, anti-PPARg (NR concentration 270 nM, RXRa partner concentration 90 nM)
Procedure, shortened: as §1

[13] = test system: PPARg DBDmut:RXRa IVT, anti-PPARg (DBD mutation: PPARg1 K132A/R137A, NR concentration 270 nM, RXRa partner concentration 90 nM)
Procedure, shortened: as §1

[14] = test system: PPARg DBDmut IVT, anti-PPARg (DBD mutation: PPARg1 K132A/R137A, NR concentration 270 nM)
Procedure, shortened: as §1

[15] = test system: PPARg homodimer (NR concentration 180 nM)
Procedure, shortened: as §1

[16] = test system: PXR:RXRa (NR concentration 270 nM, RXRa partner concentration 90 nM)
Procedure, shortened: as §1

[17] = test system: PXR homodimer (NR concentration 270 nM)
Procedure, shortened: as §1

[18] = test system: RARa:RXR (NR concentration 270 nM, RXRa partner concentration 90 nM)
Procedure, shortened: as §1

[19] = test system: RARa homodimer (NR concentration 270 nM)
Procedure, shortened: as §1

[20] = test system: RARb:RXRa (NR concentration 270 nM, RXRa partner concentration 90 nM)
Procedure, shortened: as §1

Row | Sequence | PBM binding z-score [1] | PBM binding z-score [2] | PBM binding z-score [3] | PBM binding z-score [4] | PBM binding z-score [5] | PBM binding z-score [6] | PBM binding z-score [7] | PBM binding z-score [8] | PBM binding z-score [9] | PBM binding z-score [10] | PBM binding z-score [11] | PBM binding z-score [12] | PBM binding z-score [13] | PBM binding z-score [14] | PBM binding z-score [15] | PBM binding z-score [16] | PBM binding z-score [17] | PBM binding z-score [18] | PBM binding z-score [19] | PBM binding z-score [20]
1 | TCTGCTAGGTCAGTTGGTCAGATAACGAGCTGCC | 1.05 | 0.831 | -0.457 | 0.683 | 0.181 | 1.36 | 0.922 | 1.72 | 1.53 | 1.68 | 2.68 | 3.15 | 0.782 | 0.323 | 0.482 | 0.274 | -0.646 | 0.69 | -0.432 | 3.36
2 | ATCGAAAGGTCGTGAGATGAGTATACAGAAAGGC | 4.78 | 3.98 | 0.0145 | 3 | 0.525 | 5.17 | 3.63 | 3.8 | 1.53 | 2.49 | -0.3 | 1.61 | 1.59 | 1.02 | 1.18 | 3 | 0.0556 | 3.62 | 0.436 | 3.91
3 | CAAACTAGGTCACGAAAGGTCACAGTCGAATGAC | 6.73 | 7.6 | 5.88 | 6.82 | 1.64 | 6.62 | 10.1 | 8.34 | 6.6 | 8.57 | 8.61 | 9.14 | 2.02 | 1.37 | 4.6 | 6.61 | 1.31 | 7.03 | 2.46 | 5.7
4 | ATCGAAAGGTCGTGAGGTGAGTATTCAGAAAGGC | 5.34 | 4.08 | -0.0279 | 3.34 | 0.35 | 5.12 | 4.06 | 4.24 | 1.5 | 2.96 | 0.173 | 2.36 | 0.908 | 0.365 | 1.83 | 3.37 | 0.136 | 4.62 | 0.587 | 4.08
5 | TCTTGTAGATCAGCAGGTTAAGAGAGCTGGCCAA | -0.327 | -0.11 | -0.629 | 0.359 | -0.638 | 0.689 | -0.415 | 1.35 | 2.45 | 1.77 | 1.29 | 0.366 | -0.495 | -0.454 | -0.22 | 0.214 | -0.483 | 0.282 | -0.593 | 0.113
6 | TGCCAAAGTTCAAAGGTAACGTAAGTATCCACAC | 7.28 | 6.4 | 4.65 | 4.85 | 1.81 | 5.9 | 7.61 | 7.16 | 4.42 | 6.78 | -0.203 | 3.58 | 0.542 | 1.37 | 4.73 | 6.14 | 4.67 | 7.24 | 1.95 | 5.19
7 | CCAACTGGGCCAAGGTCATTGATCAGTCAAAGCA | 2.96 | 2.9 | 0.591 | 2.91 | -0.522 | 4.3 | 4.16 | 4.06 | 1.82 | 3.3 | 4.04 | 4.58 | -0.617 | -0.824 | 1.58 | 3.11 | 0.914 | 3.22 | 0.0494 | 3.39
8 | ATCTCTAGGTATAGATAGTTCAGTGAATGCAAAT | 0.0439 | 0.281 | 0.536 | 0.328 | 0.404 | 0.225 | 0.685 | 0.289 | 0.345 | 0.323 | -0.0574 | 0.416 | 1.48 | 1.36 | 0.546 | 0.877 | 0.855 | 0.453 | 0.807 | 0.415
9 | CAAACTAGGTCACAGAGATCAAAGTCCGTGCGTA | 4.32 | 3.26 | 0.659 | 2.41 | 0.38 | 5.25 | 8.83 | 7.25 | 5.12 | 7.3 | 8.62 | 9.06 | 1.86 | 1 | 2.16 | 2.28 | 0.448 | 2.78 | 0.89 | 4.03
10 | GCTAGTTGGTCTGTAAAAGGTCACACACCGGTCG | 3.27 | 4.45 | 4.26 | 3.98 | 0.57 | 4.33 | 2.5 | 4.63 | 2.19 | 4.12 | 0.547 | 2.28 | 0.389 | -0.363 | 4.38 | 4.79 | 1.16 | 5.54 | 1.67 | 3.87
11 | TGGAGTAGGTTACCAATGGGGCATTCAGCTTTCT | -0.0639 | 1.5 | -0.0874 | 1.12 | 0.179 | 1.61 | 1.8 | 2.14 | 0.743 | 1.59 | 4.44 | 4.65 | 0.93 | 1.38 | 1.1 | 0.359 | -0.17 | 0.243 | 0.592 | 1.21
12 | CAAACTAGGTCACAGGTCAAAGTCGAGCCAACCA | 6.7 | 5.19 | 3.25 | 4.68 | 1.16 | 6.88 | 12.3 | 9.67 | 10.4 | 11 | 8.4 | 9.27 | 4.16 | 4.09 | 4.17 | 4.41 | 0.711 | 5.81 | 0.827 | 4.7
13 | ACTAGCAGGCCAAGTTTGGGTTACTCAAACAAAG | -0.336 | -0.429 | -0.394 | -0.296 | -0.552 | -0.051 | -0.32 | -0.325 | -0.354 | -0.657 | 0.764 | 0.439 | -1.56 | -0.888 | -0.611 | -0.324 | -0.543 | 0.00564 | -0.953 | 0.389
14 | ATCTCTAGGTAAAGATATTTCAGTGAATGCAAAT | 0.207 | 0.268 | 0.422 | 0.346 | 0.74 | 0.352 | 0.976 | 0.732 | 0.499 | 0.83 | 2.46 | 1.88 | 1.53 | 1.33 | 0.424 | 0.367 | 0.337 | 0.994 | 1.26 | 0.0831
